Pf growth 96h: Primary qHTS for delayed death inhibitors of the malarial parasite plastid, 96 hour incubation | 320,000 compounds, 6.9% hits | P. falciparum luciferase reporter growth, 96 h | Potency, µM (doses to about 28.7 µM), without a hit: at the highest dose activity change, negative = inhibition, most hits filed as inhibitors; also: % is scaled to controls: 0 for no effect and ±100 for the full control effect
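Parasite growth measured via integrated firefly luciferase reporter in P. falciparum. Infected erythrocytes at 2% hematocrit, 0.05% parasitemia final were treated 96 hours at 37 C under 5% CO2, and luminescence was read.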
NS1 function inh: qHTS Assay for Inhibitors of Influenza NS1 Protein Function; Potency, µM (top dose mostly 46.1 µM), for the others: top-dose activity, positive = more growth; 270,000 compounds, 0.4% hits; AID 2326, 2010; calls by dose curve; also: actives are rising curves; nearly all actives have a fitted effect of over 50% in size
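Recovery from NS1-induced slow growth read by OD600 in budding yeast switched to galactose assay medium (pH 6.0, -URA) at 1:100 dilution. Compound 23 nl per well; the matching strain lacking NS1 serves as control.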
Pf growth 48h: Primary qHTS for delayed death inhibitors of the malarial parasite plastid, 48 hour incubation | P. falciparum luciferase growth in erythrocytes, 48 h | 310,000 compounds, 5.9% hits | AID 504832, 2011 | Potency, µM (titrated, usually from 28.7 µM), for inactives: at the highest dose activity change, negative = inhibition, actives largely listed as inhibitors; also: % is scaled to controls: 0 for no effect and ±100 for the full control effect
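Growth was read as firefly luciferase luminescence after a 48 h, 37 C, 5% CO2 exposure of compounds to reporter-bearing P. falciparum cultures (0.1% parasitemia, 2% hematocrit final) in Albumax-supplemented RPMI 1640.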
Vaccinia mCherry: qHTS for Stage-Specific Inhibitors of Vaccinia Orthopoxvirus: mCherry Reporter Primary qHTS | Vaccinia virus mCherry reporter infection, fluorescence | Potency, µM (series often up to 36.5 µM), for inactives: at the top dose activity change, negative = inhibition, most hits filed as inhibitors | 310,000 compounds, 0.63% hits | AID 720579, 2013; calls by dose curve; tested in A549 cells; also: % is scaled to controls: 0 for no effect and ±100 for the full control effect; nearly all actives have a fitted effect of over 35% in size
Vaccinia Venus: qHTS for Stage-Specific Inhibitors of Vaccinia Orthopoxvirus: Venus Reporter Primary qHTS. Potency, µM (highest dose often 36.5 µM), inactives show at the top dose activity change, negative = inhibition, most hits filed as inhibitors. 330,000 compounds, 0.46% hits. Vaccinia virus Venus reporter expression, fluorescence; calls by dose curve; tested in A549 cells; also: % is scaled to controls: 0 for no effect and ±100 for the full control effect; nearly all actives have a fitted effect of over 30% in size
HCV inhibitor: qHTS Assay for Inhibitors of Hepatitis C Virus (HCV). Huh7.5.1 HCVcc-Cre infection, luciferase reporter, 44 h. 340,000 compounds, 3.4% hits. Potency, µM (top dose mostly 41.8 µM), for inactives: at the highest dose activity change, negative = inhibition, usual class: inhibitors; also: % is scaled to controls: 0 for no effect and ±100 for the full control effect
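Infectious HCVcc-Cre (~0.5 moi) was added to cells just after compound, with cells seeded 4 h earlier at 1,000 per well. Luciferase activity after 44 h culture reported infection; substrate was incubated 15 min at room temperature before reading.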
The depositor's hits bear a star; i = inactive; ? = inconclusive; nt = no result shown; [ ] = dose if it differs, or a comment. Rows were chosen to be rich in hits. Some 11% of all compounds tested hit in one or more screens of this group. Unless noted, calls follow the shape of the dose curve; as a rule, active = well fitted inhibition curve with a large enough effect; inconclusive = small, poorly fitted or top-dose-only effect, or another doubt; inactive = no such curve, though single readings can be large or run the other way. Potency is read from the fitted curve at half-maximal effect.

SMILES | Pf growth 96h | NS1 function inh | Pf growth 48h | Vaccinia mCherry | Vaccinia Venus | HCV inhibitor
CC(=O)c1ccc(NC(=O)c2ccc3c(c2)N(Cc2cccc(Cl)c2)C(=O)c2ccccc2S3(=O)=O)cc1 | nt | nt | nt | -13% | -3% | nt
Cc1ccc(S(=O)(=O)N2CCC(=O)N([C@H](COCc3ccc(Cl)cc3Cl)Cc3ccccc3)CC2)cc1 | nt | nt | nt | -3% | -11% | nt
c1ccc2c(c1)Oc1ccccc1S2 | 30% | nt | 13% | -21% | -16% | 8%
COc1ccc(Oc2coc3cc(OC(=O)c4cccs4)ccc3c2=O)cc1 | 4.1µM* | -7% | 54% | nt | -5% | -7%
CCN(CC)CCN1C(=O)c2oc3ccccc3c(=O)c2C1c1ccc(F)cc1 (stereo not drawn) | 9.3µM* | -6% | 2.9µM* | nt | nt | 18%
Cc1ccc(Cl)cc1NC(=O)C1CCC(CNS(=O)(=O)c2cccc3nsnc23)CC1 (stereo not drawn) | nt | nt | nt | 2% | 5% | nt
Cc1ccc(/C(N)=N/OC(=O)c2ccco2)cc1 | i | -35% | i | nt | nt | 9%
O=C(O)c1ccccc1-c1cn2cc(Cl)ccc2n1 | 229% | nt | 138% | -9% | -7% | 12%
CCNS(=O)(=O)c1ccc(CCC(=O)Nc2ccc(C(=O)OC)cc2)cc1 | ? | nt | ? | i | -1% | -22%
O=C(Cc1ccc(NC2=NC3CS(=O)(=O)CC3S2)cc1)N1CCN(c2ccc(F)cc2)CC1 (stereo not drawn) | 12µM* | 6% | 5% | -6% | -2% | 13%
CCS(=O)(=O)C1=NN2C(=N)/C(=C\c3ccc(OS(=O)(=O)c4ccccc4)c(OC)c3)C(=O)N=C2S1 | 9.3µM* | 22% | ? | nt | nt | nt
CCC(C(=O)NC1CCCC1)N(C(=O)Cn1nnc(-c2ccc(C)o2)n1)c1ccccc1OC (stereo not drawn) | 13% | 11% | ? | -21% | 0% | 12%
Cc1ccc(-c2cc(-c3ccc4c(c3)OCO4)c(C#N)c(N)n2)o1 | nt | -3% | ? | nt | nt | ?
Cc1ccc(N2C(=O)CC(N3CCN/C3=C3\CC/C(=C\c4ccccc4)C3=O)C2=O)cc1 (stereo not drawn) | 9% | nt | -19% | nt | nt | 12%
CCOc1ccc(-n2nc3ccc(NC(=O)c4ccc5c(c4)OCCO5)cc3n2)cc1 | 323% | -5% | -24% | -13% | -12% | 6.3µM*
COc1cc(NC(=O)c2ccccc2Cl)c(OC)cc1NC(=O)CN1CCCCC1 | 1.9µM* | 1% | 51% | -14% | -4% | 1%
COc1ccc(CCNc2cc(C)nc3c(-c4ccccc4)c(C)nn23)cc1OC | ? | -23% | ? | -9% | -15% | 11µM*
COc1ccc(-c2csc(N(CC3CCCO3)C(=O)c3ccc(C)cc3)n2)cc1 (stereo not drawn) | 10µM* | 6% | 5.2µM* | nt | nt | ?
Fc1ccc(C(OCCN2CCN(CCCc3ccccc3)CC2)c2ccc(F)cc2)cc1 | -101% | -48% | 12µM* | nt | nt | nt
O=C(Cn1cc(COc2ccc(Br)cc2)nn1)c1ccc(O)cc1 | nt | nt | nt | i | -23% | ?
O=C(Cn1c(-c2ccccc2)c[n+]2ccsc12)c1ccc([N+](=O)[O-])cc1 | ? | 19% | 11% | nt | nt | 10µM*
CC(=O)N1CCc2cc(S(=O)(=O)Nc3cccc(C(F)(F)F)c3)ccc21 | 35% | -21% | nt | ? | ? | 13µM*
Cc1c(C(=O)NCCN(C)C)oc2ccc(S(=O)(=O)N3CCC4(CC3)OCCO4)cc12 | 5% | -21% | -13% | -18% | -13% | 15%
O=C(C[n+]1ccc(C(=O)NCc2ccccc2)cc1)c1ccc2c(c1)OCCO2 | 12% | 10% | 6% | -13% | -1% | 8%
O=C(NCc1ccc(Cl)cc1)c1ccccc1Oc1ccccc1 | ? | -12% | ? | 0% | -17% | -12%
SMILES | Pf growth 96h | NS1 function inh | Pf growth 48h | Vaccinia mCherry | Vaccinia Venus | HCV inhibitor
COC1C=CC23c4cc5c(cc4CN(CC2O)C3C1)OCO5 (stereo not drawn) | nt | nt | nt | 1.3µM* | 1.8µM* | nt
CC(C)(C)OC(=O)N1CCC(NC(=O)c2nc[nH]c2C(=O)N2CCN(C(=O)OC(C)(C)C)CC2)CC1 | ? | nt | 10µM* | i | -10% | 11%
CCN1CCN(S(=O)(=O)c2ccc(S(=O)(=O)N(CC)Cc3ccccc3)cc2)CC1 | ? | -2% | 13µM* | -18% | -15% | -11%
Cc1ccc(C(=O)CSc2nnc(CNc3ccc(C)cc3C)n2Cc2ccco2)cc1 | 4% | -38% | ? | nt | nt | ?
C/C(CCN1CCCCc2nc(C)c(C)cc21)=N\O[C@H](C)c1cn([C@H](CO)Cc2ccccc2)nn1 | ? | -23% | ? | nt | nt | -6%[8.37 µM]
COC(=O)c1cccc(C23CC4(C2)[C@H](CN(Cc2cccnc2)[C@@H]4c2ccccc2)C3c2ccccc2)c1 (stereo partly drawn) | 5.9µM* | -2% | 12µM* | -17% | ? | ?
O=C(c1cccc(S(=O)(=O)N2CCCCCC2)c1)N1CCN(c2ccccc2F)CC1 | 12% | -13% | 12µM* | i | -23% | -21%
CC(C)CN(CC(C)C)C(=S)Nc1ccc(Cl)cc1 | ? | -5% | -1% | -8% | -24% | ?
Cc1ccc(C)c(NC(=S)N=Nc2c(O)n(C)c3ccc(S(=O)(=O)N4CCOCC4)cc23)c1 | -9% | 27% | 6.6µM* | nt | nt | ?
COc1ccccc1Nc1nc(-c2c(C)nc3ncccn23)cs1 | 6% | -4% | ? | ? | -29% | 11µM*
COc1cc(/C=N/NC(=O)c2cnccn2)ccc1O | ? | 9% | 14% | -12% | -6% | 0%
CCOC(=O)N1CCC(NC(=O)c2cnn3cccnc23)CC1 | nt | 2% | 5% | nt | ? | 8%
Cn1cccc1-c1cc(C(=O)N/N=C/c2ccccc2Cl)[nH]n1 | 0% | 6% | -3% | nt | nt | -16%
CN1CCN(CC(O)c2ccccc2)CC1 (stereo not drawn) | 35% | 12% | 9% | nt | nt | nt
CC1CC(C(F)(F)F)n2ncc(C(=O)O)c2N1 (stereo not drawn) | ? | -14% | 5% | nt | -25% | 9%
